From PubChem BioAssay AID743366 (National Center for Advancing Translational Sciences (NCATS), 2014) come the findings set out here.

Structures are written as SMILES.

The assay can be described thus: qHTS profiling of inhibitors of Plasmodium falciparum (HB3) proliferation (acoustic dispense). To be noted: P. falciparum HB3 in erythrocytes, SYBR Green, 72 h; at 49.8 µM (top of the series) unless noted. On the technique in general: In qHTS, concentration-response curves come from the screen itself.
As for `C1CCC(C(CC2CCCCN2)C2CCCCC2)CC1` (stereo unspecified), the activity (normalised, proliferation) is -0.0393%.

For `CC(C)n1nc(-c2ccc3oc(N)nc3c2)c2c(N)ncnc21`, the activity (normalised, proliferation) was -0.709%.

As for `OB1OCc2cc(F)ccc21`, the activity (normalised, proliferation) was determined as 0.13%.

Take `CCN[C@H]1C[C@H](C)S(=O)(=O)c2sc(S(N)(=O)=O)cc21`: the activity (normalised, proliferation) came out at 37.3%.

For `CCC(C=C[C@@H]1OC(=O)C=C[C@H]1C)=C[C@H](C)CC=CC(C)=C[C@@H](C)C(=O)[C@@H](C)[C@H](O)[C@@H](C)CC(C)=CC(=O)O`, the activity (normalised, proliferation) is 105% [at 1.88 µM].

For `Cn1cc(CNCC2CCN(c3ncc(C(=O)NO)cn3)CC2)c2ccccc21`, the activity (normalised, proliferation) is -0.786%.

Consider `CCCC[C@@H]1C[C@@H](C(=O)NC([C@H](C)Cl)[C@H]2O[C@H](S)[C@H](O)[C@@H](O)[C@@H]2O)N(C)C1` (stereo partly specified), for which the activity (normalised, proliferation) was 3.44%.

As for `CC(Sc1nc2ccccc2[nH]1)C(=O)NN=Cc1cc(Br)ccc1O` (stereo unspecified), the activity (normalised, proliferation) was -0.944% [at 4.15 µM].

For `CCCCCCCCCCOc1cc2c(=O)c(C(=O)OCC)c[nH]c2cc1OCC`, the activity (normalised, proliferation) is -0.332%.

Turning to `CC(C=CC(=O)NO)=C[C@@H](C)C(=O)c1ccc(N(C)C)cc1`, the activity (normalised, proliferation) is -0.304%.

On to `COC(=O)[C@]12CCC(C)(C)C[C@@H]1[C@@H]1C(=O)C=C3[C@@]4(C)C=C(C#N)C(=O)C(C)(C)[C@@H]4CC[C@@]3(C)[C@]1(C)CC2`, for which the activity (normalised, proliferation) amounted to 41.4%.

Consider `COc1ccc(-c2nc(N3CCOCC3)c3sc(CN(C)c4ncc(C(=O)NO)cn4)cc3n2)cn1`, for which the activity (normalised, proliferation) was -1.14%.

On to `C[C@H]1Cc2c([nH]c3cc(Cl)c(F)cc23)[C@@]2(N1)C(=O)Nc1ccc(Cl)cc12`, for which the activity (normalised, proliferation) was -0.548%.

On to `O=C1c2ccccc2-[n+]2ccc3c([nH]c4ccccc43)c21`, for which the activity (normalised, proliferation) stood at 4.27%.

In the case of `C#Cc1cccc(Nc2ncnc3cc(OC)c(OCCCCCCC(=O)NO)cc23)c1`, the activity (normalised, proliferation) is -0.996%.

With `C=C[C@@H]1CN2CCC1C[C@@H]2C(O)c1ccnc2ccc(OC)cc12` (stereo partly specified), the activity (normalised, proliferation) turned out to be 1.73%.

In the case of `COCCn1c2c([n+](Cc3cnccn3)c1C)C(=O)c1ccccc1C2=O`, the activity (normalised, proliferation) was -1.3%.

Take `CN([C@@H](Cc1ccc(OS(=O)(=O)c2cccc3cnccc23)cc1)C(=O)N1CCN(c2ccccc2)CC1)S(=O)(=O)c1cccc2cnccc12`: the activity (normalised, proliferation) was found to be 0.0465%.

For the compound `COc1cc(NC(C)CCCN)c2ncccc2c1` (stereo unspecified), the activity (normalised, proliferation) is 0.241%.

On to `CC(=NNC(=S)N1CCC1)c1ccccn1`, for which the activity (normalised, proliferation) was -0.583%.

As for `COc1cc(C)c2c(Oc3cccc(C(F)(F)F)c3)c(OC)cc(NCCCC(C)N)c2n1` (stereo unspecified), the activity (normalised, proliferation) was -2.19%.
